GDH-TPI counter: counter-screen for M. tuberculosis FBA inhibitors: GDH-TPI coupled enzymes; 360,000 compounds, 1.2% hits; AID 588335; GDH-TPI coupled enzyme counterscreen, NADH absorbance; inhibition, % at 4.8 µM; in the data active = inhibition above about 30%
BH1578 lux ind: induces V. cholerae light production without autoinducers. AID 588436. activation, % at 18.7 µM. V. cholerae BH1578 lux reporter, luminescence, 6 h. 350,000 compounds, 0.16% hits; in the data active = activation mostly above about 9.7%, no sharp cut-off
Mtb BioA inh: inhibitors of Mycobacterium tuberculosis BioA enzyme. 360,000 compounds, 0.096% hits. inhibition, % at 9.99 µM. purified M. tuberculosis BioA enzyme, plate reader; in the data active = inhibition above about 40%
Mtb FBA inh: inhibitors of M. tuberculosis fructose-bisphosphate aldolase; 360,000 compounds, 2.3% hits; inhibition, % at 1 µM; purified M. tuberculosis FBA, fluorescence read-out; P9WQA3; in the data active = inhibition above about 27%
Target sequence (P9WQA3 whole entry, looked up): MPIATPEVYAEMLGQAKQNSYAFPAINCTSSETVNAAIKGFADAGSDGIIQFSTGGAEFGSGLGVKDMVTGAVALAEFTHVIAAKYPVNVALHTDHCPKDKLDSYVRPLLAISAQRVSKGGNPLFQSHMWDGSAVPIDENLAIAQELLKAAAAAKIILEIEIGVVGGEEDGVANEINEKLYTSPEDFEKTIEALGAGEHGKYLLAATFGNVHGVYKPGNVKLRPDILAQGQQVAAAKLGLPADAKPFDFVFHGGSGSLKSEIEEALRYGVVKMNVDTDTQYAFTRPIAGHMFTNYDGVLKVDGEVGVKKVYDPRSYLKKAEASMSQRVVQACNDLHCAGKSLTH
Of the large screens only hits and unclear results are named; the others gave an inactive call; ! = not confirmed by another sample. A selection: hits, their analogues and other compounds. The true share with any hit is near 3%.

O=C1NC(=Nc2ccccc2)S/C1=C\c1cccnc1	GDH-TPI counter 33 (no result: Mtb BioA inh)
COc1ccc(-c2cnnc(N/N=C/c3ccc(O)c(O)c3)n2)cc1	none (no result: Mtb BioA inh)
C[C@H](CO)N1C[C@H](C)[C@@H](CN(C)Cc2ccc(Cl)c(Cl)c2)Oc2ccc(NC(=O)Cc3cn(C)c4ccccc34)cc2CC1=O	none (no result: GDH-TPI counter, BH1578 lux ind, Mtb FBA inh)
COc1ccccc1C(=O)NC(=O)COC(=O)c1nccnc1N	Mtb FBA inh 144.3
CN1C(C(=O)Nc2ccccn2)=C(O)c2ccccc2S1(=O)=O	GDH-TPI counter 33.3
Cc1c(NC(=S)N/N=C\c2ccccc2O)c(=O)n(-c2ccccc2)n1C	GDH-TPI counter 31 (no result: Mtb BioA inh)
CN(C)/C=C/C(=O)c1cccc(C(F)(F)F)c1	GDH-TPI counter 50.0 (no result: Mtb BioA inh)
FC(F)(F)Oc1ccc(C2NCc3ccccc3-n3cccc32)cc1 (configuration not stated)	none
CCCCc1cc(=O)oc2cc(C)cc(OC(C)C(=O)O)c12 (configuration not stated)	Mtb FBA inh 133.7
COc1cc(/C=N/NC(=O)/C(=C/c2ccccc2)CCO)ccc1O	GDH-TPI counter 39.3
CC(C)c1cn(CC[C@H]2CC[C@H](NC(=O)C3CCCC3)[C@H](CO)O2)nn1	none (no result: GDH-TPI counter, BH1578 lux ind, Mtb FBA inh)
Cc1oc2c(CN3CCCCC3C)c(O)ccc2c(=O)c1-c1ccccc1 (configuration not stated)	Mtb FBA inh 173.6
N=c1nc(-c2ccccc2)ccn1O	GDH-TPI counter 39.1
COC(CNC(=O)c1coc2nc3ccccc3nc12)OC	Mtb FBA inh 120.1 (no result: Mtb BioA inh)
Cn1c(C(=O)N2CCOCC2)cc2c(=O)n3ccccc3nc21	Mtb FBA inh active
C[C@H](CO)N1C[C@H](C)[C@H](CN(C)Cc2ccc3c(c2)OCO3)Oc2ccc(NC(=O)CCCCCC(=O)Nc3ccccc3N)cc2CC1=O	none (no result: GDH-TPI counter, BH1578 lux ind, Mtb FBA inh)
CC(C)CC#Cc1cnc2c(c1)C(=O)N([C@H](C)CO)C[C@@H](C)[C@@H](CN(C)C(=O)Cc1ccncc1)O2	none (no result: GDH-TPI counter, BH1578 lux ind, Mtb FBA inh)
O=C(/C=C/c1cccnc1)/C=C/c1cccnc1	GDH-TPI counter 33.1
Cc1cc(N/N=C/c2ccc(O)c(C)c2O)nc(-c2ccccc2O)n1	GDH-TPI counter 32.1
COCCCn1c(N)c(C(=O)Nc2ccccc2)c2nc3ccccc3nc21	none
Cc1cccn2c(=O)c3cc(S(=O)(=O)c4ccc(F)cc4)c(=N)n(Cc4ccco4)c3nc12	Mtb FBA inh 116.0
N#C/C(=C\c1ccc(O)cc1)C(=O)O	GDH-TPI counter 35!
CO/N=C/C=C1/N(C)c2ccccc2C1(C)C	GDH-TPI counter 60
O=C(NC1CCC1)[C@@H]1[C@@H](CO)[C@@H]2Cn3c(ccc(C4=CCCC4)c3=O)[C@@H]2N1C(=O)C1CCCC1	none (no result: GDH-TPI counter, BH1578 lux ind, Mtb FBA inh)
CCN(CC)c1ccc(C=Nc2cc(C)cc(C)c2)c(O)c1	none (no result: Mtb BioA inh)
O=C(COc1ccc([N+](=O)[O-])cc1)Nc1nnc(-c2cccnc2)s1	GDH-TPI counter 35.1
O=S(=O)(Nc1cccc(-c2cn3cccnc3n2)c1)c1ccc(-c2ccccc2)cc1	none
N#Cc1c(-c2cccnc2)c2c([nH]c1=O)-c1ccccc1OC2	Mtb FBA inh active
O=C(Cn1cc(COc2ccc3ccc(=O)oc3c2)nn1)c1ccc(O)cc1	GDH-TPI counter 41.2
CC1(C)CC(=O)C=C(NNC(=O)c2ccccc2O)C1	GDH-TPI counter 40.1
Cc1ccc(S(=O)(=O)Nc2ccc3c(c2)C(=O)N([C@@H](C)CO)C[C@H](C)[C@@H](CN(C)C(=O)Nc2c(C)noc2C)OCCCC[C@@H](C)O3)cc1	none (no result: GDH-TPI counter, BH1578 lux ind, Mtb FBA inh)
CCCCc1cc(=O)oc2cc(O)cc(O)c12	Mtb FBA inh 128.8
N#C/C(=C/c1cn(-c2ccccc2)nc1-c1cccc(S(=O)(=O)N2CCCC2)c1)C(=O)NCc1ccco1	GDH-TPI counter 30.9
C/C(=N\NC(=O)c1ccc(Cl)cc1)c1cccs1	GDH-TPI counter 41.5
O=C(N/C(=C\c1ccc(Br)cc1)c1nc2ccccc2[nH]1)c1ccco1	GDH-TPI counter 47.2
O=C(Cc1ccc(F)cc1)c1ccc(O)cc1O	GDH-TPI counter 46
Cc1ccccc1-c1cnc2c(c1)C(=O)N([C@H](C)CO)C[C@H](C)[C@H](CN(C)Cc1cncnc1)O2	none (no result: GDH-TPI counter, BH1578 lux ind, Mtb FBA inh)
O=C(O)c1cnc2[nH]c3ccccc3n2c1=O	GDH-TPI counter 36.2, Mtb FBA inh 176.1
Cc1ccc2nc3c(cc(S(=O)(=O)c4ccccc4)c(=N)n3Cc3ccco3)c(=O)n2c1	Mtb FBA inh 121.5
CCc1cc(C(=O)Cc2ccc(F)cc2)c(O)cc1O	none
COc1cc2cc(Oc3ccc4ccc(=O)oc4c3)c(=O)oc2cc1OC(C)=O	none
CC1(C(=O)NCc2ccccc2)Cc2c(-c3ccccc3)ccnc2O1 (configuration not stated)	none
CC(C)NC(=O)N(C)C[C@@H]1Oc2ccc(NC(=O)Nc3cccc4ccccc34)cc2CC(=O)N([C@H](C)CO)C[C@@H]1C	none (no result: GDH-TPI counter, BH1578 lux ind, Mtb FBA inh)
CCCCNc1c(-c2ccc(OC)c(SC3CCCCC3)c2)nc2cnccn12	none
Cc1noc(C)c1S(=O)(=O)N(C)C[C@H]1OCCCC[C@H](C)Oc2ccc(NS(=O)(=O)c3ccccc3)cc2C(=O)N([C@@H](C)CO)C[C@@H]1C	none (no result: GDH-TPI counter, BH1578 lux ind, Mtb FBA inh)
COc1ccc(N(C(=O)c2ccncc2)S(=O)(=O)c2ccc3c4c(cccc24)C(=O)N3C)cc1	none (no result: Mtb BioA inh)
CC(OC(=O)c1nccnc1N)C(=O)Nc1ccc(S(=O)(=O)N2CCCC2)cc1 (configuration not stated)	Mtb FBA inh 142 (no result: Mtb BioA inh)
O=C(CSc1n[nH]c(-c2ccc(S(=O)(=O)NC3CCCCC3)cc2)n1)N1CCCC1	Mtb FBA inh 125
CC1=CC(c2ccc(Cl)cc2)n2nc(NC(=O)CCC(=O)O)nc2N1 (configuration not stated)	Mtb FBA inh 115 (no result: Mtb BioA inh)
CCN(CC)c1ccc(/C=N/NC(=S)NC)c(O)c1	none (no result: Mtb BioA inh)
COc1ccc(CCN2C(=O)[C@@]3(Cc4ccccc42)c2ccccc2C(=O)N(C2CCCCC2)[C@H]3c2ccc(CO)cc2)cc1	none (no result: GDH-TPI counter, BH1578 lux ind, Mtb FBA inh)
O=C(C[C@H]1C=C[C@@H](NC(=O)Nc2cc(F)ccc2F)[C@H](CO)O1)Nc1ccccc1	none (no result: GDH-TPI counter, BH1578 lux ind, Mtb FBA inh)
C[C@H]1CN([C@@H](C)CO)C(=O)c2cc(NC(=O)Nc3ccccc3)ccc2O[C@H]1CN(C)Cc1ccc(Cl)c(Cl)c1	none (no result: GDH-TPI counter, BH1578 lux ind, Mtb FBA inh)
CCC(=O)N1C[C@@H](C)[C@@H](OC)CN(C)C(=O)c2cc(NS(C)(=O)=O)ccc2OC[C@@H]1C	none (no result: GDH-TPI counter, BH1578 lux ind, Mtb FBA inh)
COCCOC(=O)c1c(N)n(CCCN2CCOCC2)c2nc3ccccc3nc12	Mtb FBA inh 166.3 (no result: Mtb BioA inh)
Cc1cc(C)c(C(=O)/C=C/c2ccc(C(C)C)cc2)c(=O)[nH]1	GDH-TPI counter 42.1
CNC(=O)C[C@@H]1CC[C@H]2[C@@H](COc3ccc(NC(=O)c4ccc(F)c(F)c4)cc3C(=O)N2C)O1	none (no result: GDH-TPI counter, BH1578 lux ind, Mtb FBA inh)
CCOc1ccccc1N1CCN(Cc2cccc(OC)c2OC)CC1	none
COc1ccccc1S(=O)(=O)N[C@H]1CC[C@@H](CC(=O)N2CCOCC2)O[C@@H]1CO	none (no result: GDH-TPI counter, BH1578 lux ind, Mtb FBA inh)
O=C(CN1C(=O)S/C(=C\c2ccccc2F)C1=O)NC1C=CS(=O)(=O)C1 (configuration not stated)	GDH-TPI counter 31
CCCCNc1c(-c2ccc(-c3ccc(C(C)=O)cc3)c(OC)c2)nc2cnccn12	GDH-TPI counter 34
Cc1nc2sc(-c3ccccc3)cc2c(=O)n1-n1cccc1	none (no result: BH1578 lux ind)
Nc1nccnc1C(=O)OCC(=O)NNC(=O)c1ccccc1	Mtb FBA inh 159.7
CC(C)C#Cc1ccc2c(c1)O[C@@H](CN(C)C(=O)c1ccccn1)[C@@H](C)CN([C@H](C)CO)S2(=O)=O	none (no result: GDH-TPI counter, BH1578 lux ind, Mtb FBA inh)
CC(CC(=O)Nc1ccc2c(c1)c(=O)n(C)n2-c1ccccc1F)c1ccccc1 (configuration not stated)	Mtb FBA inh 139.3
COCCCn1c(N)c(C(=O)OC(C)COC)c2nc3ccccc3nc21 (configuration not stated)	Mtb FBA inh active
Nc1nc(N2C(=O)C3CC=CCC3C2=O)nn1-c1ccccc1 (configuration not stated)	none

Bioassay records: PubChem, several laboratories
